# In PMC4336329 (PLoS ONE, 2015):
# About 14,000 (4.5%) of roughly 310,000 compounds showed an effect of 50% or more. The effect is printed as a negative number. For the sample, strong results were picked, then their nearest neighbours and some compounds at random.
# Molecular target: human ether-à-go-go-related gene (hERG) potassium channel (human, UniProt Q12809)
# Assay: primary screen, population patch clamp on CHO cells stably expressing hERG; higher = less effect of the substance
# 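Further: peak tail current of the secondary pulse compared with the same well before compound.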
# human ether-à-go-go-related gene (hERG) potassium channel, sequence (Q12809 whole entry, looked up): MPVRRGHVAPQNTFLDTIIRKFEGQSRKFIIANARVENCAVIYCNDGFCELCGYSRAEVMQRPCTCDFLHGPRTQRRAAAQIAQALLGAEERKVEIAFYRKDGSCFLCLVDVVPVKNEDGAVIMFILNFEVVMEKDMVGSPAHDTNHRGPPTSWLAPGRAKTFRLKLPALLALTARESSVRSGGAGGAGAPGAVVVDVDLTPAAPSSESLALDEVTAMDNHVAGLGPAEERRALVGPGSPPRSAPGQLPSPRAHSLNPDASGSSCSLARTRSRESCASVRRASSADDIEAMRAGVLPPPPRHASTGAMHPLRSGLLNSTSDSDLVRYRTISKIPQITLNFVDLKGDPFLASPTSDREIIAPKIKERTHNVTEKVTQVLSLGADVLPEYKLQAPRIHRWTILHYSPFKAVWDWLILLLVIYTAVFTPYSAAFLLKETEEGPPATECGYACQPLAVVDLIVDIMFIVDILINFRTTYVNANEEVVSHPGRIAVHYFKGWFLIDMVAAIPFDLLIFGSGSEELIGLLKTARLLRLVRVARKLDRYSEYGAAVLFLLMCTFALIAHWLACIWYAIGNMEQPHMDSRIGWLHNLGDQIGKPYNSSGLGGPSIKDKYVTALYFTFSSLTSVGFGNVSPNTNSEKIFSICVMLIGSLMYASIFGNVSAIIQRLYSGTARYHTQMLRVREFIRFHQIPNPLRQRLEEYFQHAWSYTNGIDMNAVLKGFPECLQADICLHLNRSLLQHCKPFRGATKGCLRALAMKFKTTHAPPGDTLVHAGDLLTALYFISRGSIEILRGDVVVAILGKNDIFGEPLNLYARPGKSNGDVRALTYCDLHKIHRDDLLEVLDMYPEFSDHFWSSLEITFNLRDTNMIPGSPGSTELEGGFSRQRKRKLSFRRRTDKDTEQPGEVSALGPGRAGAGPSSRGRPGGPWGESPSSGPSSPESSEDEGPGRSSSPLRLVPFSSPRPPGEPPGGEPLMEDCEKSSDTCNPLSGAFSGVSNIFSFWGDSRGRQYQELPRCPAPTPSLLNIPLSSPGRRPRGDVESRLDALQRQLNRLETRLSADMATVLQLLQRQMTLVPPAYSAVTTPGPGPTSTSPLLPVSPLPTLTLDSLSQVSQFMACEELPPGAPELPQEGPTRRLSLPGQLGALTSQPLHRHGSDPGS
row,Compound,"hERG current change (%, negative = inhibition) at 10uM [%]"
1,CCCOc1ccc(/C=N/NC(=S)Nc2ccccc2[N+](=O)[O-])c(O)c1,24.3
2,CCN(C(=O)COC(=O)c1cc(-c2ccccc2)nc2c1c(C)nn2-c1ccccc1)C1CCS(=O)(=O)C1 (stereo not drawn),21.5
3,CSCC(C)N1CCC(N2CCC(C(=O)NCc3ccccn3)CC2)CC1 (stereo not drawn),-9.59
4,COc1ccc(CCNC(=O)Cn2nnc(-c3ccccc3F)n2)cc1OC,1.44
5,COc1ccccc1C(c1nnnn1C(C)C)N1CCN(C(=O)c2ccco2)CC1 (stereo not drawn),1.24
6,COc1cccc(-n2c(Cc3cc(=O)[nH]c(=O)[nH]3)nnc2SCc2cccc(C(F)(F)F)c2)c1,15.8
7,CCn1c(SCC(=O)NC2CCCC2)nnc1-c1ccco1,14.8
8,CC(=O)Nc1ccc(SC[C@H](Cc2ccccc2)N2CCN(CCc3ccccc3)CCC2=O)cc1,-55.9
9,O=C(CCl)N=c1sccn1Cc1ccccc1Cl,-5.61
10,CC1CCCN(C(=O)Nc2cccc(NC(=O)N3CCCC(C)C3C)c2)C1C (stereo not drawn),0.168
11,O=C(N/C(=C/c1ccco1)C(=O)N1CCCCCC1)c1ccccc1,13.2
12,CCCN1CCN(CCCNC(=O)Cn2nc(-c3ccccc3)ccc2=O)CC1,-22.2
13,O=C(CCc1nc2ccccc2[nH]1)NCc1ccc2c(c1)OCO2,-38.1
14,CCOc1ccc(NC2OCC(O)C(O)C2O)c([N+](=O)[O-])c1 (stereo not drawn),33.2
15,CC1CC(OC(=O)c2ccccc2)(c2ccccc2)C(C)CN1C (stereo not drawn),-8.66
16,O=S(NC1CCCCC1)C12CC3CC(CC(C3)C1)C2 (stereo not drawn),-12.4
17,O=[N+]([O-])c1ccc(C23CC4CC(CC(O)(C4)C2)C3)cc1,-37.8
18,COc1ccc(NC(=O)c2ccccc2Oc2ccccc2)c(OC)c1,1.42
19,Cc1ccc(CSc2nn3c(=O)c(C)nnc3s2)cc1,-13.9
20,CCC(C)NC(=O)Cn1nc(C(F)(F)F)c2c1CCC2 (stereo not drawn),1.83
21,c1ccc(N2CCN(c3ncnc4c3oc3ccccc34)CC2)cc1,2.36
22,COc1ccc(OC)c(S(=O)(=O)N2CCC(C(=O)N3CCCCCC3)CC2)c1,5.45

row,Compound,"hERG current change (%, negative = inhibition) at 10uM [%]"
1,Cc1c(NC(=O)COC(=O)c2cc3c4ccccc4n(C)c3s2)c(=O)n(-c2ccccc2)n1C,-11.8
2,CN(C)N1C(=O)CC(C)(c2ccc([N+](=O)[O-])cc2)C1=O (stereo not drawn),-0.575
3,Cc1ccn2c(NC(=O)c3cccs3)c(-c3ccccc3)nc2c1,-0.701
4,Cl.Clc1ccccc1CSC1=NCCCN1,0.0434
5,O=C1CN(C(=O)C2CC2)c2ccccc2N1,-15.8
6,COc1cc(NS(=O)(=O)c2c(C)[nH]c(C)c2C(=O)N2CCCCC2)cc(OC)c1OC,5.18
7,Cc1ccc(C(=O)OCC(=O)N(C)c2ccccc2)cc1C,-9.59
8,COc1ccc(-c2cc(C)no2)cc1S(=O)(=O)N1CCN(c2ccc([N+](=O)[O-])cc2)CC1,-76.2
9,CCOc1ccccc1CN1CCN(Cc2cc(=O)c3ccccc3[nH]2)CC1CCO (stereo not drawn),-66.6
10,N#Cc1ccc(N2CCOCC2)nc1,-0.729
11,O=C(CSCc1ccc([N+](=O)[O-])cc1)NC1CC2CCC1C2 (stereo not drawn),-15.3
12,NC(=O)CCn1c(C(=O)c2cc(Cl)c(N)c(Cl)c2)c2ccccc2[n+]1[O-],17.9
13,Cc1cc(N2CCN(S(=O)(=O)c3ccc4ccccc4c3)CC2)n2ncnc2n1,-77.7
14,COc1ccc2c(c1)C(C)=CC(C)(C)N2C(=O)Nc1ccccc1,-14.9
15,Cn1ncc2c(Nc3ccc(O)cc3)nc(Cl)nc21,5.53
16,Oc1ccc(C=NCCc2ccccc2)cc1,10.2
17,CCN(CC)S(=O)(=O)c1ccc2c(c1)c(=O)c(C(=O)NCCc1ccccc1)cn2C,-0.204
18,Cc1ccc(-c2nn3nnnc3c3ccccc23)cc1C,-1.31
19,COc1ccc(S(=O)(=O)NC2CC(C)(C)NC(C)(C)C2)c2ccccc12,6.47
20,COCCNC(=O)c1onc(CSc2ccccc2)c1C(=O)O,7.09
21,Cc1nc(SCC(N)=O)[nH]c(=O)c1Cc1ccc(OC(C)C)cc1,3.98
22,Cn1c(=O)oc2cc(S(=O)(=O)NCCC(=O)NCCc3ccccc3)ccc21,1.29

row,Compound,"hERG current change (%, negative = inhibition) at 10uM [%]"
1,COCCNC(=O)c1sc2nc(-c3ccccc3)cn2c1C,-11.5
2,COc1cc(NC(=O)CCCNC(=O)Cn2cnc3sc4c(c3c2=O)CCCC4)cc(OC)c1OC,29.6
3,CCN(Cc1ccccc1)C(=O)c1ccccc1C,1.76
4,Cc1ccc(CN2CCN(C/C=C/c3ccc(F)cc3)CC2CCO)o1 (stereo not drawn),-54.5
5,NC(=O)CC(NC(=O)Cc1ccc(Br)cc1)c1ccc(NC2CCN(Cc3ccccc3)CC2)c([N+](=O)[O-])c1 (stereo not drawn),-45.8
6,CCCCCn1c(CCNC(=O)CCC)nc2ccccc21,-57.2
7,CCCN(CCC)C(=O)/C=C/c1cccc([N+](=O)[O-])c1,-34.5
8,CC(C)(C)/C=N/NC(=O)CNC(=O)c1ccc2c(c1)OCCO2,15.6
9,Cc1ccc(-c2c[n+]3c(n2-c2ccccc2)CCC3)cc1.[Br-],-48.9
10,CCOc1cc(N2CCOCC2)c(OCC)cc1NC(=O)CN1CCCC1,6.63
11,O=C1c2ccccc2C(=O)N1Cc1ccco1,-3.32
12,O=C(Nc1cccc(-c2cccc(Cl)c2)c1)C1CCN(Cc2ccc(CO)o2)CC1,-68
13,Cc1[nH][nH]c(=O)c1C(c1ccc([N+](=O)[O-])cc1)c1c(C)[nH][nH]c1=O,23.9
14,O=C(Cn1c(=O)n(Cc2ccco2)c(=O)c2c3c(sc21)CCCCC3)Nc1ccccc1,6.54
15,CC(=O)Nc1ccc(S(=O)(=O)N2CCN(c3cc(C)nc4ncnn34)CC2)cc1,-27.9
16,Cc1cc(CNC(=O)c2cccc([N+](=O)[O-])c2C)c2ccccc2n1,-53
17,CCC1(CCCC(=O)c2ccc(F)cc2)C(=O)NC(=S)NC1=O,-3.66
18,CCCNC(=O)c1ccc(C)c(NC(=O)C2=C(C)OCCS2)c1,3.06
19,CCOC(=O)c1cnc2cc(C)ccn2c1=O,-7.41
20,O=C(O)c1ccccc1-c1ccccc1C(=O)Nc1ccccc1-c1ccccc1,19.8
21,O=C(c1ccc(Cn2cc(Br)cn2)cc1)N1CCN(c2ccccc2)CC1,-57.4
22,COc1cc(C(=O)Nc2ccc3c(c2)OCO3)ccc1-n1cnnn1,-15.6

row,Compound,"hERG current change (%, negative = inhibition) at 10uM [%]"
1,COc1ccc(N2CCN(CC(=O)Nc3ccc(C)c(C)c3)CC2)cc1,-17.3
2,Cc1ccc(-n2c(=O)[nH]c3c(C(N)=O)nc(C(C)C)nc32)cc1,15.1
3,O=C(O)c1ccc(NC(=O)c2ccccc2NC(=O)c2cccc(F)c2)cc1,20.2
4,COC(=O)c1ccc(/C=C/C(=O)OCC(=O)Nc2ncc(Cl)cc2Cl)cc1,-19.9
5,CCN1CCN(C(CNS(=O)(=O)c2ccc(F)cc2)c2cccnc2)CC1 (stereo not drawn),-20.5
6,CC(Oc1ccccc1)C(=O)N1CCN(c2ccc(N3CCOCC3)nn2)CC1 (stereo not drawn),-3.79
7,O=C(/C=C/c1ccccc1)N1CCN(c2ccc([N+](=O)[O-])c(N3CCOCC3)c2)CC1,-54.3
8,Cc1ccc(Oc2nnc(-c3ccc(C)cc3)c3ccccc23)cc1,2.75
9,O=C(CN1CCN(c2ccccn2)CC1)Nc1ccc2ccccc2c1,-43.9
10,Cc1cc(C)cc(C(=O)NC(CC(N)=O)c2ccc(NCCN3CCCC3)c([N+](=O)[O-])c2)c1 (stereo not drawn),10.5
11,O=C(c1ccco1)N1CCN(Cc2cc(=O)c(OCc3ccc(F)cc3)co2)CC1,-62.2
12,CCCC(c1nnnn1C1CCCCC1)N1CCN(C2CCCC2)CC1.Cl (stereo not drawn),-46.4
13,CN(Cc1ccccc1)C(=O)CNC(=O)Cn1cnc2ccccc2c1=O,-7.88
14,CN1CCN(C2=Nc3cc(F)ccc3Cc3ccccc32)CC1,-35.7
15,CN1CCN(C(=O)c2ccc3c(c2)N(Cc2cccc(Cl)c2)C(=O)c2ccccc2S3(=O)=O)CC1,10.8
16,Cc1cc(C)c(CN2CCN(Cc3ccc(C)o3)C(CCO)C2)c(-n2cccn2)c1 (stereo not drawn),-76.4
17,COc1ccc([C@H]2CC(=O)C=C(c3cccc(C(C)C)c3)C2)cc1,-2.79
18,COc1ccc(C(=O)NC2CC2)cc1OC1CCN(Cc2ccc(F)c(F)c2)CC1,-75.2
19,CCOC(=O)N1CCN(C(=O)CN(Cc2ccc(Cl)cc2)S(=O)(=O)c2ccccc2)CC1,-70.1
20,Cc1ccc(-c2csc(NC(=O)CCNC(=O)c3ccco3)n2)cc1,5.76
21,CCc1ccc(Nc2n[n+](-c3ccccc3)c(-c3c(Cl)cccc3Cl)s2)cc1.[Cl-],-27.5
